The full list was thinned out, with hits kept by preference.
CBX7 inh: CBX7 inhibition, primary AlphaScreen; O95931; AlphaScreen His6-CBX7 / biotin-H3K27me3 peptide binding; active compounds read low; normalised signal (fraction of DMSO) (test concentration not listed); 66,000 compounds, 1.1% hits; in the data active = normalised signal below about 0.5
Target sequence (O95931 whole entry, looked up): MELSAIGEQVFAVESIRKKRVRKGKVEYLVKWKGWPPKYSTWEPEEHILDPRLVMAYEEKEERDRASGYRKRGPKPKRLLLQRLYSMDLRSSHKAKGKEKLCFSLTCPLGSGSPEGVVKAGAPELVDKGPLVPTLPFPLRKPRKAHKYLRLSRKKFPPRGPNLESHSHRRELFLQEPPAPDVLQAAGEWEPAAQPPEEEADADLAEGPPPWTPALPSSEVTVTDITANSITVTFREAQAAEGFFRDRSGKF
Large screens that a line does not name were inactive; ! = repeats disagree.

Cc1cc2ncn(CC(O)COc3ccccc3C)c2cc1C (stereo not given)	CBX7 inh 0.17
CC(NC(=O)c1nn(C)c(=O)c2ccccc12)c1ccccc1 (stereo not given)	none
COc1ccc2nc(C)cc(Nc3ccc(Oc4ccc(Cl)cc4)c(Cl)c3)c2c1	none
Cc1ccc(CNC(=O)CS(=O)(=O)Cc2nc(-c3ccccc3Cl)oc2C)cc1	none
Cc1nc(C)c(-c2csc(Nc3ccc(C(=O)O)cc3)n2)s1	none
COC(=O)c1ccc2c(c1)N(Cc1cc(C)ccc1C)C(=O)c1ccccc1S2	none
CCN(CC)S(=O)(=O)c1ccc(C(=O)Nc2nnc(-c3ccc(Cl)s3)o2)cc1	none
CC(c1ccccn1)N(C(=O)Nc1ccc(Cl)c(Cl)c1)C1CCCCC1 (stereo not given)	none
CCOC(=O)c1c(NC(=O)c2ccco2)sc2c1CCC(C#N)(c1ccccc1)C2 (stereo not given)	none
Cc1ccc2nc(-c3ccccn3)c(NC3CCCC3)n2c1	CBX7 inh 0.12
CCc1ccccc1NC(=O)c1cc(-c2ccc(O)cc2)on1	none
O=C(C1CC1)N1CCc2cc(S(=O)(=O)NC3CCN(Cc4ccccc4)CC3)ccc21	none
COc1ccccc1OCc1nc(C#N)c(N(C)C)o1	none
CCCC(=O)NC(c1ccc(C)cc1)c1cc(Cl)c2cccnc2c1O (stereo not given)	none
COc1ccc(OC)c(Nc2nc(-c3ccc(C)cc3)cs2)c1	none
CCOc1ccc(S(=O)(=O)c2cn(Cc3ccccc3Cl)c3ccc(OCC)cc3c2=O)cc1	none
CCCCNC(=O)C1CC(=O)N(CCc2ccccc2)C1 (stereo not given)	none
COCCOc1cc([N+](=O)[O-])cc2c1C(=O)Nc1ccccc1O2	none
Cc1cc(OCc2nc(-c3ccccc3)no2)ccc1Cl	none
O=C(Nc1nnc(-c2ccc(Cl)cc2Cl)s1)c1ccc(S(=O)(=O)N2CCCC2)cc1	none
COc1ccc(-n2cnc3cc(NC(=O)c4ccccc4)ccc32)cc1	none
O=C(NCc1ccc2c(c1)OCO2)[C@H](Cc1ccccc1)N1Cc2ccccc2C1=O	CBX7 inh 0.44
Ic1ccc(-c2csc(Nc3ccc4ccccc4c3)n2)cc1	none
c1ccc(Cn2c(NCc3ccc4c(c3)OCO4)nc3ccccc32)cc1	none
CCc1ccc(C(=O)CC2(O)C(=O)N(Cc3ccccc3C)c3ccccc32)cc1 (stereo not given)	CBX7 inh 0.45
Cc1ccccc1-c1nnc(NC(=O)COc2ccccc2F)s1	none
Cc1ccc(N2C(=O)c3ccccc3C2Nc2ccc(F)cc2F)nc1 (stereo not given)	none
CNC(=O)C1C2C=CC3(CN(Cc4ccccc4Cl)C(=O)C13)O2 (stereo not given)	none
CCOc1ccc(NC(=O)c2c(NCc3cccs3)sc3c2CCCCC3)cc1	CBX7 inh 0.442
O=C(CC1Oc2ccccc2NC1=O)NCCN1CCCC1 (stereo not given)	none
CCOC(=O)c1cnc2c(OC)cccc2c1N1CCC(C)CC1	none
Cc1cccc(N2CCN(C(=O)c3cc(-c4ccncc4)nc4ccccc34)CC2C)c1 (stereo not given)	CBX7 inh 0.41
CCc1ccc(NC(=O)c2cn(-c3ccc(C)c(C)c3)c(=O)c3ccccc23)cc1	none
CCC(C(=O)N1CC(=O)Nc2ccc(F)cc2C1c1ccccc1)c1ccccc1 (stereo not given)	none
Cc1ccc(Nc2c(-c3ccc(N4CCOCC4)cc3)nc3ccccn23)cc1	none
CN(C)c1ccc(Nc2nc(-c3ccccc3Cl)nc3ccccc23)cc1	CBX7 inh 0.3
c1cncc(-c2nc3ccccc3[nH]2)c1	none
CC(C(=O)NC1CCCCC1)C1Sc2ccccc2NC1=O (stereo not given)	none
CCCn1c(=O)c(C(=O)NC(C)c2ccccc2)c(O)c2ccccc21 (stereo not given)	CBX7 inh 0.28
CC(=O)Nc1ccc(S(=O)(=O)Nc2cccc3cccnc23)cc1	CBX7 inh 0.045
Cc1ccc(-c2nn(CC(=O)Nc3ccc(C(=O)N(C)C)cc3)c(=O)c3ccccc23)cc1	none
COc1ccc(CNC(=O)c2ccc(CNS(=O)(=O)c3ccccc3)cc2)cc1	none
Cn1ccnc1SCC(=O)Nc1ccc(Cl)cn1	none
CC1CN(S(=O)(=O)c2ccc(C(=O)Nc3nnc(C4CC4)o3)cc2)CC(C)O1 (stereo not given)	none
COc1ccc(C2CC(=O)N(CCCN(C)CCc3ccc(OC)c(OC)c3)C2)cc1 (stereo not given)	none
Cc1c(C(=O)N2CCCCC2C)sc2ncn(CC(=O)Nc3cccc(C(F)(F)F)c3)c(=O)c12 (stereo not given)	none
COc1ccc2nc(N3CCCC(C(=O)NCCc4ccc(OC)c(OC)c4)C3)sc2c1 (stereo not given)	none
CCOc1ccc(NCc2nc3ccccc3n2CCOc2ccc(C)cc2)cc1	none
COc1ccc(-n2cnc3cc(NCc4cccc5ccccc45)ccc32)cc1	CBX7 inh 0.31
CCc1ccc(OCc2nc(-c3ccc(Cl)cc3)no2)cc1	none
CN(Cc1ccccc1)S(=O)(=O)c1ccc(C(=O)Nc2nnc(-c3ccc(F)cc3)o2)cc1	CBX7 inh 0.142
CCOC(=O)c1cnc2c(C(F)(F)F)cccc2c1Nc1ccc(N(C)C)cc1	CBX7 inh 0.16
Cc1cccc(N(C)C(=O)Cn2nc(Cc3ccncc3)c3ccccc3c2=O)c1	none
Oc1ccc(-c2nc(-c3ccccc3)c(-c3cccs3)[nH]2)cc1	CBX7 inh 0.47
CCN1CCN(c2oc(COc3ccccc3)nc2C#N)CC1	none
COc1ccc(Nc2nc(-c3ccc(Br)cc3)cs2)cc1	none
COc1ccc(-c2csc(Nc3ccccc3OC)n2)cc1	none
Cc1cccc(C)c1Nc1c(-c2ccsc2)nc2ncccn12	none
COc1ccc(NC(=O)CSc2nc3ccc(C)cc3[nH]2)cc1	none
Cc1cc2ncn(CC(O)COc3ccc(C(C)C)cc3)c2cc1C (stereo not given)	none
COC(=O)c1cn(-c2ccccc2)nc1-c1ccc(OC)cc1	none
CCc1nnc(NC(=O)c2ccc(S(=O)(=O)N(C)Cc3ccccc3)cc2)o1	CBX7 inh 0.431
Cc1ccc(OCCCn2cnc3cc(C)c(C)cc32)cc1	none
Cc1ccc(-c2nc(NC(=O)c3ccc(C(C)(C)C)cc3)sc2C)cc1	none
N#Cc1nc(COc2ccccc2F)oc1NCCc1ccccc1	CBX7 inh 0.49
COC(=O)c1c[nH]n2c(NC3CCCCC3)c(-c3ccc(C)cc3)nc12	none
Cc1ccc(Cl)c(OCC(O)Cn2cnc3ccccc32)c1 (stereo not given)	none
COc1cc2ccccc2cc1C(=O)Nc1nc(-c2ccc(F)cc2)cs1	none
CCOC(=O)N1CCC(NC(=O)c2ccc3c(=O)n4c(nc3c2)CCCCC4)CC1	none
CC1CCCN(S(=O)(=O)c2ccc(C(=O)Nc3nnc(-c4cccs4)o3)cc2)C1 (stereo not given)	none
Cc1ccc(-c2noc(CCc3ccccc3)n2)cc1	none
CCC(=C(c1ccc(OC)cc1)c1ccc(OC)cc1)c1cn(CCN(C)C)c2ccccc12	CBX7 inh 0.32
COc1ccc(NC(=O)c2c(NCc3sccc3C)sc3c2CCCCC3)c(OC)c1	none
Cc1ccc(-c2nnc(Nc3cccc(Cl)c3)c3ccccc23)cc1S(=O)(=O)N1CCN(C)CC1	none
CCOc1ccc(S(=O)(=O)NCCc2c(C)[nH]c3ccc(C)cc23)cc1	none
COc1ccc(NC(=O)c2c[nH]n3c(=O)cc(C4CCN(C(=O)OC(C)(C)C)CC4)nc23)cc1Cl	none
COc1ccc(-c2nc3sccn3c2Nc2ccc3c(c2)OCO3)cc1	CBX7 inh 0.47
CC(C)NC(=O)C1CCN(C(=O)c2cc3sccc3n2Cc2ccc(Cl)cc2)CC1	none
COc1ccc(-n2c3c(cc(C(=O)Nc4ccc(C)cc4)c2=O)C(=O)CC(C)(C)C3)cc1	none
Cc1c(C)n(C)c2ccc(C(=O)Nc3ccc(C(F)(F)F)cc3)cc12	none
Cc1ccc2nc(Nc3ccc(C(=O)Nc4cccc(Cl)c4)cc3)nc(-c3ccccc3)c2c1	none
Cc1ccc2c(c1)N(CC(=O)NCc1ccc(F)cc1)C(=O)CO2	none
Cc1ccc(S(=O)(=O)Nc2ccc3c(c2)ncn3C(C)(C)C)cc1	none
CCCn1cnc2cc(NCc3ccc(OCC)cc3)ccc21	CBX7 inh 0.445
COc1ccc(NC(=O)c2c[nH]n3c(=O)cc(C4CCN(C(=O)OC(C)(C)C)CC4)nc23)cc1OC	none
Cc1cc(C)c(C(=O)c2ccc(-c3nnc(-c4ccccc4)o3)cc2)c(C)c1	none

Screening results (PubChem BioAssay)
